Experimental data: PubChem BioAssay (EPA / NIEHS)
Inconclusive results are not listed. Active and inactive are the calls of the source. The calls were made as follows: active = hit-call score of the fitted dose curve at least 0.9, where 1 is the maximum; inconclusive = response in the unintended direction; inactive = score below 0.9.

Legend:
[1] = target: zebrafish Thyroid Hormone Receptor beta (TRb), thrb (gene 30607) (UniProt Q9PVE4); assay: ATG_zfTRb_XSP1: Attagene TRANS-FACTORIAL Multi-Species (XSP1) HepG2 Assay for zebrafish Thyroid Hormone Receptor beta (TRb) (AID 2283809)
Sequence of zebrafish Thyroid Hormone Receptor beta (TRb), thrb (gene 30607) (Q9PVE4 whole entry, looked up, the tested form may be a part): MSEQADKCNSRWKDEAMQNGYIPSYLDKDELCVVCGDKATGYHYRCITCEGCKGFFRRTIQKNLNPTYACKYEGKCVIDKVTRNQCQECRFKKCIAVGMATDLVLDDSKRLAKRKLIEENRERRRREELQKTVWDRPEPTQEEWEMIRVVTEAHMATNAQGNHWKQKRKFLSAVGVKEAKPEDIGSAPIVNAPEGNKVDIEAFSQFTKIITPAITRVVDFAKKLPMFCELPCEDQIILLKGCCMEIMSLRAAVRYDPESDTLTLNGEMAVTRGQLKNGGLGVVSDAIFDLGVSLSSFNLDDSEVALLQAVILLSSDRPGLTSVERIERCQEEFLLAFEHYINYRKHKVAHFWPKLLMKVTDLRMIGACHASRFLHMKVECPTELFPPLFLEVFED
How it was run: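 HepG2 cells transiently transfected with multiplexed GAL4-UAS reporter units expressing chimeric zebrafish TRb–Gal4. Dosed 24 h with 3 nM 6-alpha-fluorotestosterone present; reporter mRNA measured by RT-PCR, HpaI digestion and capillary electrophoresis; gain of signal versus DMSO.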

[2] = ATG_XTT_Cytotoxicity_XSP1: Cytotoxicity Assessment in the Attagene TRANS-FACTORIAL Multi-Species (XSP1) HepG2 Assay (AID 2283810)
How it was run: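 XTT viability readout taken at 24 hours post-dosing in HepG2 liver cells co-treated with 3 nM 6-alpha-fluorotestosterone. Signal loss relative to DMSO controls reflects cytotoxicity.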

[3] = ATG_M_06_XSP2: Attagene TRANS-FACTORIAL Multi-Species (XSP2) HepG2 Assay for M06 Transcription Factor (Internal Marker) (AID 2283811);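 also: internal background marker reporter mRNA measured by RT-PCR and capillary electrophoresis; hits are increases in signal above the DMSO baseline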
How it was run: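 HepG2 cells transiently transfected with GAL4-UAS multi-reporter constructs, dosed 24 h with 3 nM 6-alpha-fluorotestosterone plus 1.5 nM norgestrel present to stimulate androgen receptor. Reporter mRNA quantified by RT-PCR, 6-FAM labelling, HpaI digestion and capillary electrophoresis; gain-of-signal fitted versus DMSO baseline.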

[4] = test system: turtle Estrogen Receptor (ERa), gene 101933533; assay: ATG_trERa_XSP2: Attagene TRANS-FACTORIAL Multi-Species (XSP2) HepG2 Assay for turtle Estrogen Receptor (ERa) (AID 2283812);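 also: human HepG2 liver cells transiently expressing turtle ERa-Gal4 chimeric receptor; actives raise reporter signal above DMSO so AC50 reflects agonist activity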
How it was run: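 HepG2 cells transiently transfected with GAL4-UAS reporter units expressing turtle ERa-Gal4 chimera. Reporter mRNA measured after 24 h dosing by RT-PCR, fluorescent labelling and capillary electrophoresis; gain of signal fitted versus DMSO.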

[5] = target: Estrogen receptor beta (Homo sapiens) (UniProt Q92731); assay: ATG_hERb_XSP2: Attagene TRANS-FACTORIAL Multi-Species (XSP2) HepG2 Assay for human Estrogen Receptor (ERb) (AID 2283813);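 also: actives raise reporter mRNA above DMSO so AC50 reflects agonist induction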
Sequence of Estrogen receptor beta (Homo sapiens) (Q92731 whole entry, looked up, the tested form may be a part): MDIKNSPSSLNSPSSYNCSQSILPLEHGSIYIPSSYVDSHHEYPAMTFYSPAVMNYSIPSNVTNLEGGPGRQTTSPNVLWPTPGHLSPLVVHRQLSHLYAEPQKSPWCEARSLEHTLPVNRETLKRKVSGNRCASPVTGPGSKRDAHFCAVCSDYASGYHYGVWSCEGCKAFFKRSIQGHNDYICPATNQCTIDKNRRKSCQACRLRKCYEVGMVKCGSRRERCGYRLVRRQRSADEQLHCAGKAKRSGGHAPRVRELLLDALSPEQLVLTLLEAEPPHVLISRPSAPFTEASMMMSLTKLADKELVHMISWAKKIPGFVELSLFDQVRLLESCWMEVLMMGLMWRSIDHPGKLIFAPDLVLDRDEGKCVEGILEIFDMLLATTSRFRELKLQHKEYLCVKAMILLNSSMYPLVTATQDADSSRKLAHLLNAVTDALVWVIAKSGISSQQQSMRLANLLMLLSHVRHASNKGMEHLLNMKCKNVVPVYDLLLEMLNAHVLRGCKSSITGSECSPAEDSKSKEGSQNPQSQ
How it was run: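 HepG2 cells transiently transfected with GAL4-UAS reporter units and chimeric human ERb-Gal4, 24 h exposure. Reporter mRNA quantified by RT-PCR with FAM labelling, HpaI digestion and capillary electrophoresis; gain of signal versus DMSO.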

[6] = target: zebrafish Estrogen Receptor (ER1), esr1 (gene 259252) (UniProt P57717); assay: ATG_zfER1_XSP2: Attagene TRANS-FACTORIAL Multi-Species (XSP2) HepG2 Assay for zebrafish Estrogen Receptor (ER1) (AID 2283816)
Sequence of zebrafish Estrogen Receptor (ER1), esr1 (gene 259252) (P57717 whole entry, looked up, the tested form may be a part): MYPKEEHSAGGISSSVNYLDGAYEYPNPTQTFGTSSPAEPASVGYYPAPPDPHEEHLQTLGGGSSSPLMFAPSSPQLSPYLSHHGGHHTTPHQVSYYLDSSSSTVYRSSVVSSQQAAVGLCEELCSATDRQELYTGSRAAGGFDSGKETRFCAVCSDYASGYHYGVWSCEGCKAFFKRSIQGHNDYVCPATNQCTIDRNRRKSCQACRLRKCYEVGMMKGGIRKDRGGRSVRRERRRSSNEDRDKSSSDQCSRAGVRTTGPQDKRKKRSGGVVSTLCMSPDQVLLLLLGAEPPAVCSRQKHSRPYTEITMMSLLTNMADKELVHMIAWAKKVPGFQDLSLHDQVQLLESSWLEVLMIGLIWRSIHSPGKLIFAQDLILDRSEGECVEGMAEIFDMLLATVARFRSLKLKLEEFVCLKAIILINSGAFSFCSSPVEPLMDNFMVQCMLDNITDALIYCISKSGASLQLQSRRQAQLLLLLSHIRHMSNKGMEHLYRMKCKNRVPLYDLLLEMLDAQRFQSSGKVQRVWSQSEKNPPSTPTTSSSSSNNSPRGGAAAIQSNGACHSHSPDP
How it was run: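 HepG2 cells transiently transfected with a GAL4-UAS reporter and a chimeric zebrafish ER1-Gal4 construct, dosed 24 h. Reporter mRNA quantified by RT-PCR, labelling, HpaI digestion and capillary electrophoresis, relative to DMSO.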

[7] = target: chicken Estrogen Receptor (ERa), ESR1 (gene 396099) (UniProt P06212); assay: ATG_chERa_XSP2: Attagene TRANS-FACTORIAL Multi-Species (XSP2) HepG2 Assay for chicken Estrogen Receptor (ERa) (AID 2283817);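 also: actives raise reporter signal above DMSO so AC50 reflects ER activation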
Sequence of chicken Estrogen Receptor (ERa), ESR1 (gene 396099) (P06212 whole entry, looked up, the tested form may be a part): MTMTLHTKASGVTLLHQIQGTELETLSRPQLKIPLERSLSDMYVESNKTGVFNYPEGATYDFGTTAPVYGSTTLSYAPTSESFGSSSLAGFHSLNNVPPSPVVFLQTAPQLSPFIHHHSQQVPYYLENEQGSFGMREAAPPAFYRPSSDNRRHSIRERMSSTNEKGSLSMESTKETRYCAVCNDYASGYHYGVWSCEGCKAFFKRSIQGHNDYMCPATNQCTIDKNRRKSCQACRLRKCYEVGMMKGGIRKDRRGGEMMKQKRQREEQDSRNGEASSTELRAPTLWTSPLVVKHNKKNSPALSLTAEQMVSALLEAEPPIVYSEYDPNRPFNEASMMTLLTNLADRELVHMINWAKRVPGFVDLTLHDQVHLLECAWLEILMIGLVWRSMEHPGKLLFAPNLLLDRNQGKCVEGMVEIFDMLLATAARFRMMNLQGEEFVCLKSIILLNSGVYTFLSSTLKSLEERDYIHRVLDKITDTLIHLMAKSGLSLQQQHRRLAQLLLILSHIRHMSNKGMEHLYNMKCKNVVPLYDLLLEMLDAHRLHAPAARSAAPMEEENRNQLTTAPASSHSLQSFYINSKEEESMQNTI
How it was run: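 HepG2 cells transiently transfected with multiplexed GAL4-UAS reporter units expressing chimeric chicken ERa-Gal4; 24 h compound exposure. Reporter mRNA measured by RT-PCR with 6-FAM labelling, HpaI digestion and capillary electrophoresis; gain-of-signal fitted versus DMSO.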

[8] = test system: zebrafish Estrogen Receptor (ER2a), gene 317734; assay: ATG_zfER2a_XSP2: Attagene TRANS-FACTORIAL Multi-Species (XSP2) HepG2 Assay for zebrafish Estrogen Receptor (ER2a) (AID 2283818);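 also: hits raise reporter mRNA so AC50 reflects activation of zebrafish ER2a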
How it was run: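 HepG2 cells transiently transfected with GAL4-UAS reporter units and chimeric zebrafish ER2a-Gal4, exposed 24 h; medium contains 3 nM 6-alpha-fluorotestosterone and 1.5 nM norgestrel. Reporter mRNA quantified by RT-PCR, HpaI digestion, capillary electrophoresis; gain versus DMSO.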

[9] = test system: frog Estrogen Receptor (ER), gene 398734; assay: ATG_frER1_XSP2: Attagene TRANS-FACTORIAL Multi-Species (XSP2) HepG2 Assay for frog Estrogen Receptor (ER) (AID 2283821);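 also: hits raise reporter mRNA above DMSO baseline so potency means agonist or activator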
How it was run: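 HepG2, transient MRTU transfection, chimeric NR-GAL4/UAS reporters; 24 h compound exposure, 24-well. Readout: reporter mRNA via RT-PCR + capillary electrophoresis, fluorescence. Positive fit vs DMSO baseline.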

[10] = test system: zebrafish Estrogen Receptor (ER2b), gene 317733; assay: ATG_zfER2b_XSP2: Attagene TRANS-FACTORIAL Multi-Species (XSP2) HepG2 Assay for zebrafish Estrogen Receptor (ER2b) (AID 2283823);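 also: fitted upward as reporter gain over DMSO so potency reflects activation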
How it was run: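 Transcriptional induction measured as reporter mRNA (RT-PCR, fluorescent capillary electrophoresis) in transiently transfected HepG2 cells after 24 h dosing; DMSO served as negative control and baseline.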

[11] = target: Estrogen receptor (Homo sapiens) (UniProt P03372); assay: ATG_hERa_XSP2: Attagene TRANS-FACTORIAL Multi-Species (XSP2) HepG2 Assay for human Estrogen Receptor (ERa) (AID 2283827)
Sequence of Estrogen receptor (Homo sapiens) (P03372 whole entry, looked up, the tested form may be a part): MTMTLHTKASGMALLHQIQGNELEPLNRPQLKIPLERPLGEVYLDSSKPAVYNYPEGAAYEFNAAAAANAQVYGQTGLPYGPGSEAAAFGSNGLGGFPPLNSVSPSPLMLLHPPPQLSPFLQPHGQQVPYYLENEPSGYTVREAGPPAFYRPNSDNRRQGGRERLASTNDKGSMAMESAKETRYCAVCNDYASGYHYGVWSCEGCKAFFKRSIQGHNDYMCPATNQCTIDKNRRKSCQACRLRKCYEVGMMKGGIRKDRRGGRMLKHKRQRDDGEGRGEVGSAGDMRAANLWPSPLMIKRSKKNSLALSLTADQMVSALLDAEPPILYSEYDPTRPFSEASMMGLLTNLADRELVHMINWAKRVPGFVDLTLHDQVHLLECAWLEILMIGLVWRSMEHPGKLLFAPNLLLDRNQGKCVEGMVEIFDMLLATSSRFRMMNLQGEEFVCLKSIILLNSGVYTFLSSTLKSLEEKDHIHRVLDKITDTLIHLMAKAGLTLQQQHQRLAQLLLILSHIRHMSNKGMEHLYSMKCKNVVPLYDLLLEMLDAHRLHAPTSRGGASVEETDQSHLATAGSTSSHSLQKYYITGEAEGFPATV
How it was run: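 HepG2 cells transiently transfected with multiplexed GAL4-UAS reporters driven by chimeric receptor-Gal4 proteins, dosed 24 h with 3 nM 6-alpha-fluorotestosterone and 1.5 nM norgestrel present. Reporter mRNA by RT-PCR and capillary electrophoresis; gain-of-signal fit versus DMSO.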

[12] = test system: frog Estrogen Receptor (ER2), gene 100174814; assay: ATG_frER2_XSP2: Attagene TRANS-FACTORIAL Multi-Species (XSP2) HepG2 Assay for frog Estrogen Receptor (ER2) (AID 2283828)
How it was run: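 Human liver HepG2, transient MRTU transfection (TRANS format, exogenous NR–Gal4). 24 h cpd exposure. Total RNA → RT → PCR → FAM label → HpaI cut → CE. Positive direction vs DMSO.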

[13] = target: Peroxisome proliferator-activated receptor gamma (Homo sapiens) (UniProt P37231); assay: ATG_hPPARg_XSP2: Attagene TRANS-FACTORIAL Multi-Species (XSP2) HepG2 Assay for human Peroxisome Proliferator-activated Receptor gamma (PPARg) (AID 2283829);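 also: actives raise reporter mRNA above DMSO so AC50 reflects PPARg activation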
Sequence of Peroxisome proliferator-activated receptor gamma (Homo sapiens) (P37231 whole entry, looked up, the tested form may be a part): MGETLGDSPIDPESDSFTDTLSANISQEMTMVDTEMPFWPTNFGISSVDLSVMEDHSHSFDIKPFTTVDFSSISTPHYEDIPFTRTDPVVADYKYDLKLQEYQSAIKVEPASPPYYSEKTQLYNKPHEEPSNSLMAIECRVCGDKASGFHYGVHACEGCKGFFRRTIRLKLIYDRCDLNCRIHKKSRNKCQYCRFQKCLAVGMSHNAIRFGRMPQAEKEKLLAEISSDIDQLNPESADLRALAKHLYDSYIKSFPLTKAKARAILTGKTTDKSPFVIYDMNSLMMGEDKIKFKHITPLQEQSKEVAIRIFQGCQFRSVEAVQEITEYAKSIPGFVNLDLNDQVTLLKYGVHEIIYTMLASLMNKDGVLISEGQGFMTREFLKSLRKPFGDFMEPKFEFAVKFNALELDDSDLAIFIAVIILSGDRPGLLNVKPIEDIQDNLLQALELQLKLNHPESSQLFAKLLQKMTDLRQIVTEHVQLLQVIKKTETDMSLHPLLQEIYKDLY
How it was run: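 Human HepG2 cells carried transiently transfected Gal4 reporter units and were treated with chemical for 24 h alongside androgen-receptor stimulants (3 nM 6-alpha-fluorotestosterone, 1.5 nM norgestrel). Reporter transcripts were detected by RT-PCR with capillary electrophoresis, analysed in the positive direction against DMSO.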

[14] = target: mouse Peroxisome Proliferator-activated Receptor gamma (PPARg), Pparg (gene 19016) (UniProt P37238); assay: ATG_mPPARg_XSP2: Attagene TRANS-FACTORIAL Multi-Species (XSP2) HepG2 Assay for mouse Peroxisome Proliferator-activated Receptor gamma (PPARg) (AID 2283830);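 also: hits are gains in reporter mRNA above DMSO so AC50 marks activation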
Sequence of mouse Peroxisome Proliferator-activated Receptor gamma (PPARg), Pparg (gene 19016) (P37238 whole entry, looked up, the tested form may be a part): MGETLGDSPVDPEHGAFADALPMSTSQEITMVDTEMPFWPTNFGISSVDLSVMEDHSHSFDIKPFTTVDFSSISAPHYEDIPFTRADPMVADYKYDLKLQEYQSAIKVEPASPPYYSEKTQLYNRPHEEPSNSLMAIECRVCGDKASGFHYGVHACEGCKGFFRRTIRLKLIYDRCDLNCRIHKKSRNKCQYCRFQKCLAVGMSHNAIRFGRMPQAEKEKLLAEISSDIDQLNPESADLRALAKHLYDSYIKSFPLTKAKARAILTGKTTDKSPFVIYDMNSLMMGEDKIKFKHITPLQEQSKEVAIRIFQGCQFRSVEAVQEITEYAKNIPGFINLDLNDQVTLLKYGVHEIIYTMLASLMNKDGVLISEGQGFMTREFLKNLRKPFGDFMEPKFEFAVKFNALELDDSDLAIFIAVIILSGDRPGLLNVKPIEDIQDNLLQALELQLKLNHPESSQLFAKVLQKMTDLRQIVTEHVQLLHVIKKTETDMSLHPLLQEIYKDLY
How it was run: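 HepG2 cells transiently transfected with GAL4-UAS reporter units for chimeric NR-Gal4 proteins including mouse PPARg, exposed 24 h; medium contained 3 nM 6-alpha-fluorotestosterone and 1.5 nM norgestrel. Reporter mRNA quantified by RT-PCR, HpaI digestion and capillary electrophoresis, vs DMSO.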

[15] = target: Nuclear receptor subfamily 1 group I member 2 (Mus musculus) (UniProt O54915); assay: ATG_mPXR_XSP2: Attagene TRANS-FACTORIAL Multi-Species (XSP1) HepG2 Assay for mouse Pregnane X Receptor (PXR) (AID 2283831)
Sequence of Nuclear receptor subfamily 1 group I member 2 (Mus musculus) (O54915 whole entry, looked up): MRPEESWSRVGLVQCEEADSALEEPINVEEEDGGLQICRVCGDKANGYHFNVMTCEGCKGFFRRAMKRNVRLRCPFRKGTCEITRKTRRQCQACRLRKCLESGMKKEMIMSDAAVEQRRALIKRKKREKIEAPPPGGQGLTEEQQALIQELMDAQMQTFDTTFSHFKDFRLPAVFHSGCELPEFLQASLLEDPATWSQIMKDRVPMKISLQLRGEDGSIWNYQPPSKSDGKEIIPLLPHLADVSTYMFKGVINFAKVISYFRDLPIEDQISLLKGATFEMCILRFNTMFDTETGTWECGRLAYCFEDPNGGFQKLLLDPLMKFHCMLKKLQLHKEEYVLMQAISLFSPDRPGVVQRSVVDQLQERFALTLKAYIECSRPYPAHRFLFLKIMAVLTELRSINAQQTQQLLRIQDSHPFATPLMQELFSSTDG
How it was run: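 Fluorescence signals from capillary electrophoresis of RT-PCR-amplified reporter mRNA give the readout, gain-of-signal versus DMSO. Transfected HepG2 cells, 24 h dosing, medium contained 3 nM 6-alpha-fluorotestosterone and 1.5 nM norgestrel.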

[16] = target: zebrafish Thyroid Hormone Receptor alpha (TRa), thraa (gene 30670) (UniProt Q98867); assay: ATG_zfTRa_XSP2: Attagene TRANS-FACTORIAL Multi-Species (XSP1) HepG2 Assay for zebrafish Thyroid Hormone Receptor alpha (TRa) (AID 2283832);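 also: actives raise zebrafish TRa-Gal4 reporter transcript above DMSO baseline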
Sequence of zebrafish Thyroid Hormone Receptor alpha (TRa), thraa (gene 30670) (Q98867 whole entry, looked up, the tested form may be a part): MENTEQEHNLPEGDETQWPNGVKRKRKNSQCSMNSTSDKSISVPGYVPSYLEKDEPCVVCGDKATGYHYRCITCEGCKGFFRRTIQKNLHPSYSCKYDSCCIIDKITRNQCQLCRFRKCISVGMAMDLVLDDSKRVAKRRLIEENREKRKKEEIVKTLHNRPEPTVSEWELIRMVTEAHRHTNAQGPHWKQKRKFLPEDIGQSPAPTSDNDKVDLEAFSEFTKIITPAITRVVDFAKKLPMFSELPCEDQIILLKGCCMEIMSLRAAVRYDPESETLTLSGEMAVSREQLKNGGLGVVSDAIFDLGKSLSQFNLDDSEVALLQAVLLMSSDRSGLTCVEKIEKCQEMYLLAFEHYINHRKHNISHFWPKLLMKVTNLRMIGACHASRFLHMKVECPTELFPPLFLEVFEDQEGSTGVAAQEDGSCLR
How it was run: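 Transient transfection of human HepG2 with GAL4-UAS reporter units, then 24 h chemical treatment. RNA isolated, reverse-transcribed, PCR-amplified, FAM-labelled, HpaI-digested and run on capillary electrophoresis. Gain-of-signal relative to DMSO.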

[17] = test system: zebrafish Peroxisome Proliferator-activated Receptor gamma (PPARg), gene 557037; assay: ATG_zfPPARg_XSP2: Attagene TRANS-FACTORIAL Multi-Species (XSP2) HepG2 Assay for zebrafish Peroxisome Proliferator-activated Receptor gamma (PPARg) (AID 2283833);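 also: actives increase reporter signal over DMSO so AC50 reflects activation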
How it was run: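 HepG2, transient MRTU transfection, 24 h compound; zfPPARg-GAL4 reporter mRNA by RT-PCR + capillary electrophoresis; gain-of-signal vs DMSO.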

[18] = target: GAL4 Transcription Factor (Internal Marker), GAL4 (gene 855828) (UniProt P04386); assay: ATG_GAL4_XSP2: Attagene TRANS-FACTORIAL Multi-Species (XSP2) HepG2 Assay for GAL4 Transcription Factor (Internal Marker) (AID 2283814);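 also: GAL4 reporter mRNA background control in MRTU transfected cells not a receptor target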
How it was run: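 HepG2 cells transiently transfected with GAL4-UAS reporter units, stimulated with 3 nM 6-alpha-fluorotestosterone plus 1.5 nM norgestrel, dosed 24 h. Reporter mRNA by RT-PCR/capillary electrophoresis; gain-of-signal fit versus DMSO, background control.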

[19] = test system: turtle Androgen Receptor (AR), gene 101947425; assay: ATG_trAR_XSP2: Attagene TRANS-FACTORIAL Multi-Species (XSP2) HepG2 Assay for turtle Androgen Receptor (AR) (AID 2283815)
How it was run: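 HepG2 cells transiently transfected with GAL4-UAS reporter units for chimeric NR-Gal4 receptors; 24 h dosing in presence of 3 nM 6-alpha-fluorotestosterone and 1.5 nM norgestrel. Reporter mRNA by RT-PCR and capillary electrophoresis, gain of signal versus DMSO.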

[20] = test system: chicken Androgen Receptor (AR), gene 422165; assay: ATG_chAR_XSP2: Attagene TRANS-FACTORIAL Multi-Species (XSP2) HepG2 Assay for chicken Androgen Receptor (AR) (AID 2283819);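 also: hits raise reporter mRNA above DMSO so potency is for activation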
How it was run: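 HepG2 cells transiently transfected with chicken AR–GAL4 chimeric reporter constructs, stimulated with 3 nM 6-alpha-fluorotestosterone plus 1.5 nM norgestrel, dosed 24 h. Reporter mRNA quantified by RT-PCR and capillary electrophoresis; gain of signal fitted versus DMSO.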

CC(C)C(=O)Nc1ccc([N+](=O)[O-])c(C(F)(F)F)c1
AC50 [1]: 40.2 µM (active)
outcome [2]: inactive
outcome [3]: inactive
outcome [4]: inactive
outcome [5]: inactive
outcome [6]: inactive
outcome [7]: inactive
outcome [8]: inactive
AC50 [9]: 26.3 µM (active)
AC50 [10]: 70.8 µM (active)
AC50 [11]: 27.2 µM (active)
outcome [12]: inactive
AC50 [13]: 53.9 µM (active)
AC50 [14]: 82.6 µM (active)
AC50 [15]: 100 µM (active)
outcome [16]: inactive
outcome [17]: inactive

C=CCc1cc(S(=O)(=O)c2ccc(O)c(CC=C)c2)ccc1O
outcome [1]: inactive
AC50 [2]: 160 µM (active)
outcome [3]: inactive
AC50 [4]: 8.75 µM (active)
outcome [5]: inactive
outcome [18]: inactive
outcome [19]: inactive
AC50 [7]: 3.5 µM (active)
outcome [8]: inactive
AC50 [20]: 8.4 µM (active)
AC50 [9]: 8.79 µM (active)
AC50 [10]: 17.4 µM (active)
AC50 [11]: 2.71 µM (active)
outcome [12]: inactive
AC50 [13]: 5.26 µM (active)
AC50 [14]: 19.2 µM (active)
outcome [15]: inactive
outcome [17]: inactive

CCN(CC)C(=S)SSC(=S)N(CC)CC
outcome [1]: inactive
AC50 [2]: 30.8 µM (active)
outcome [3]: inactive
outcome [10]: inactive
AC50 [13]: 34.9 µM (active)
AC50 [14]: 42.9 µM (active)
AC50 [15]: 5.57 µM (active)
outcome [16]: inactive
outcome [17]: inactive
